This is a sample that favours compounds with a hit; in the whole collection about 6.2% have one here.
Gal4-VP16 FLuc – VP16 counterscreen qHTS for inhibitors of ROR gamma transcriptional activity | Drosophila S2 Gal4-VP16 UAS-luciferase, luminescence, 20 h | Potency, µM (series often up to 53.6 µM), inactives show top-dose activity, negative = inhibition, most hits filed as inhibitors | hit rate 3.5% among 310,000;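 note: Gal4-VP16 expression switched on by copper sulfate through the metallothionein promoter; nearly all actives have a fitted effect of over 50% in size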
KinaseGlo FLuc – Counterscreen for Luciferase (Kinase-Glo TM) Inhibition; Luciferin 4-monooxygenase (Photuris pensylvanica), Q27757; Kinase-Glo luciferase, ATP luminescence, 8 min; Potency, µM (titrated, usually from 38.3 µM), inactives show at the top dose activity change, negative = inhibition, actives largely listed as inhibitors; hit rate 0.28% among 200,000; note: nearly all actives have a fitted effect of over 60% in size
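Recombinant Kinase-Glo luciferase, 10 uM ATP (linear range), luciferin; imidazole pH 7.2 / KCl / MgCl2 / Tween / BSA buffer; 8 min RT; luminescence.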
RORgamma inh – qHTS for inhibitors of ROR gamma transcriptional activity. Potency, µM (highest dose often 53.6 µM), inactives show top-dose activity change, negative = inhibition, hits mostly inhibitors. Nuclear receptor ROR-gamma (Mus musculus), P51450. Drosophila S2 Gal4-RORgamma UAS-luciferase reporter, 20 h. hit rate 5.4% among 310,000; note: nearly all actives have a fitted effect of over 60% in size
Target sequence (P51450 whole entry, looked up, the tested form may be a part): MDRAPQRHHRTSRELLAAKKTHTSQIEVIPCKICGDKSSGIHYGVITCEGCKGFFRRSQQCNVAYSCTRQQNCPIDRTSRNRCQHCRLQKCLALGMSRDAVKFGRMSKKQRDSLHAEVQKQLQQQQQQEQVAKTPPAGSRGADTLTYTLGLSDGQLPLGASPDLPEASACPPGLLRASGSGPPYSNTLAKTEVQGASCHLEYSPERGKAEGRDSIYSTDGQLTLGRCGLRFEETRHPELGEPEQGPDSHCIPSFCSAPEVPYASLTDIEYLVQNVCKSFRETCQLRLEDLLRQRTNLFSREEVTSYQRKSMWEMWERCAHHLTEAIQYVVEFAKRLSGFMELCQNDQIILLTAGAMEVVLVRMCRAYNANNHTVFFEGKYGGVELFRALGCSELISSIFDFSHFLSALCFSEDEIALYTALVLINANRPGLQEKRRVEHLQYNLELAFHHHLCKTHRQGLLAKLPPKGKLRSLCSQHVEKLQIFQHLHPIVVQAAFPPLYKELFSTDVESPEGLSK
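In this cell-based reporter format, copper sulfate (700 uM final) drives Gal4–ROR gamma fusion expression from a metallothionein promoter in Drosophila Schneider cells; compounds preincubated 1 hr, reporter read after 20 hr at ambient temperature.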
The depositor's hits bear a star; ? = inconclusive; . = not tested or not shown; [ ] = dose if it differs, or a comment. Calls come from the whole dose curve; as a rule, active = well fitted curve in the direction sought with a large enough effect; inconclusive = small, poorly fitted or top-dose-only effect, or another doubt; inactive = no such curve, though single readings can be large; an effect the other way counts as inactive or inconclusive. % is set by controls: 0 for no effect and ±100 for the full control effect; potency is the fitted concentration of half-maximal effect.

SMILES | Gal4-VP16 FLuc | KinaseGlo FLuc | RORgamma inh
COc1ccc(CCN2C(=O)CSC2=Nc2ccc(C)cc2C)cc1OC | -9% | . | -3%
CCC(NC(=O)CCl)c1ccc(C)cc1 (stereo not given) | 2% | -2% | 30%
COc1ccc(N2CCN(C(=O)c3ccccc3)CC2)c([N+](=O)[O-])c1 | -9% | . | 63%
c1ccc2[nH]c(-c3cscn3)nc2c1 | 9% | -18% | -5%
Cc1cccc(N=Nc2c(C)nn(-c3ccccc3)c2N)c1C | ? | 4% | 2.5µM*
NNc1ccc2c(C(F)(F)F)cc(C(F)(F)F)nc2n1 | 1% | -1% | 13µM*
O=C1N/C(=C\c2ccc(N3CCOCC3)c(F)c2)C(=O)N1Cc1ccccc1 | -10% | -2% | 10%
O=C(COc1ccc(Cl)cc1)NCCc1ccccn1 | 4% | 0% | 0%
O=C(NNC1=NCCCCC1)c1cccc([N+](=O)[O-])c1 | -12% | 5% | -4%
NC(N)=NCCN1CCCCCCC1 | . | -4% | .
COc1ccccc1C(=O)N(CCC1CCCN1C)c1nc2ccccc2s1 (stereo not given) | ? | -8% | 7.1µM*
Cc1ccsc1/C=N/N=C/c1sccc1C | 9% | . | -26%
COc1ccccc1CNC(=O)CN1C(=O)NC(C)(c2ccc(C)cc2)C1=O (stereo not given) | 2% | . | 32%
Cc1cc(N2CCOCC2)ccc1/C=C1\SC(=O)N(C(C)C)C1=O | 3% | -7% | ?
O=C(COc1ccc(Br)cc1Cl)NC(=S)N1CCc2ccccc21 | 0.71µM* | 4% | 0.79µM*
Cc1cccc(-n2c(C)cc(/C=N/NC(=O)c3cccc([N+](=O)[O-])c3C)c2C)c1 | ? | -1% | 7.9µM*
O=C(CSc1nc2ncc(Br)cc2[nH]1)Nc1ccc2c(c1)OCO2 | 7% | . | ?
CC(C)C(=O)NC(=S)Nc1ccc(S(=O)(=O)N(C)C)cc1 | ? | -3% | ?
COc1ccc(C(=O)NC(=S)Nc2cccnc2)cc1OC | 17% | -9% | -36%
Cc1ccc(C(=O)NCCCNC(=O)COc2ccccc2Cl)cn1 | 2% | . | 4%
CC1CCCCC1NC(=O)CCCCCn1c(=S)[nH]c2ccccc2c1=O (stereo not given) | 7% | 1% | 16µM*
CCOC(=O)[C@]1(C(NC(=O)OC)c2ccco2)CCCC1=O (stereo not given in full) | 0%[10 µM] | . | -17%[10 µM]
COc1ccc(/C=C2\SC(=S)N(CCCC(=O)NNC(=O)c3ccccc3O)C2=O)cc1 | 1.6µM* | 0% | 0.71µM*
COc1cccc(NC(=O)CCC(=O)N2CC(C)Oc3ccc(C)cc32)c1 (stereo not given) | -2% | . | 40%
CCCC(CCC)=NNC(=O)c1ccccc1F | -2% | 2% | 0%
SMILES | Gal4-VP16 FLuc | KinaseGlo FLuc | RORgamma inh
COc1ccc(-c2noc(CCC(=O)NCCc3ccccc3)n2)cc1OC | -15% | . | -1%
CN(/N=C/c1ccccc1Cl)c1ncc(Cl)cc1C(F)(F)F | 5% | . | 6%
C=CCNC(=O)/C(C#N)=C/c1c(N(Cc2ccccc2)Cc2ccccc2)nc2ccccn2c1=O | -16% | -1% | 38%
CCN1CCN(c2nnc(-c3ccccc3)c3ccccc23)CC1 | 0% | . | -20%
CCn1ccnc1CN1CCc2c([nH]c3ccccc23)C1CC(C)C (stereo not given) | 7.9µM* | -1% | 3.2µM*
COc1cc(/C=N/N=C2/NC(=O)C(Cc3ccc(F)cc3)S2)ccc1O (stereo not given) | ? | -7% | 13µM*
CC1=CC(C)(C)N2C(=O)C3(C(C#N)=C(N)Oc4cc(O)ccc43)c3c(C)c(C)cc1c32 (stereo not given) | -12% | -4% | 2.8µM*
CCOc1ccc(NC(=O)c2c(NC(=O)CN3CCCC3)sc3c2CCC3)cc1 | 4.5µM* | . | 4.5µM*
S=C(NCc1ccccc1)Nc1ccc2ccccc2c1 | 11µM* | . | 4µM*
N.N.O=C(O)C1(C(=O)O)CCC1.[Pt] | 10% | -6% | -1%
CCOc1cc(/C=N/Nc2nnc(C)n2N)ccc1OC(C)=O | ? | . | 11µM*
COc1ccc(C2(c3ccc(OC)cc3)NC(=O)N(CC(=O)NCC(F)(F)F)C2=O)cc1 | -6% | . | -2%
CCOc1ccccc1C(=O)Nc1ccc2c(c1)C(=O)NC2=O | -7% | . | 28%[1.91 µM]
O=c1[nH]c(-c2ccc(Cl)cc2)nc(=S)[nH]1 | 5% | . | 2%
COc1ccc(C(C)=O)c(Oc2cc(NN3CCCCC3)c([N+](=O)[O-])cc2[N+](=O)[O-])c1 | 8% | . | -6%
COc1ccccc1Nc1nc(N)nc(CSC(=S)N2CC(C)CC(C)C2)n1 (stereo not given) | 25µM* | -1% | ?
O=C(CN(C(=O)CNC(=O)c1cccs1)c1ccccc1F)NC1CCCC1 | 1% | . | -9%
CC1CC=CC2C1C(=O)N(Cc1ccccc1)C2c1ccc(Br)cc1F (stereo not given) | -19% | . | 32%
Cc1ccc(NC(=O)C2CCCN(S(=O)(=O)c3cccc4cccnc34)C2)cc1 (stereo not given) | -1% | . | 32%
CCC(C)c1ccc(NC(=S)NCCn2cc(Cl)cn2)cc1 (stereo not given) | 10µM* | 4% | 3.2µM*
COc1ccc(CCNC(=O)CN(c2cccc([N+](=O)[O-])c2)S(C)(=O)=O)cc1OC | 2% | 3% | 1%
CC(NC(=S)Nc1ccccc1OC(F)F)C(C)(C)C (stereo not given) | ? | 2% | ?
COc1cccc(NC(=O)Cc2nnc(SCC(=O)NC3CCCCC3)n2C)c1 | 4% | . | -4%
COC(=O)c1ccc(C(NC(=O)OCc2ccccc2)/C(F)=C/[C@@H](C)C(=O)Nc2ccc(OC)cc2)cc1 (stereo not given in full) | ? | -1% | 20µM*
CCN(CC)C(=S)NC(=O)C12CC3CC(CC(C3)C1)C2 | 5µM* | -3% | 2.5µM*
SMILES | Gal4-VP16 FLuc | KinaseGlo FLuc | RORgamma inh
CCCc1sc(N/N=C/c2ccccn2)nc1-c1ccc(Br)cc1 | 1.4µM* | 0% | 1.6µM*
Cc1ccccc1NC(=S)NCCc1c[nH]c2ccccc12 | 11µM* | -2% | 7.9µM*
Cc1cccc(/C=N/NC(=O)c2cccc(NC(=O)c3ccccc3)c2)n1 | -4% | . | -17%
O=C(C1CCN(S(=O)(=O)c2ccc(Br)cc2)CC1)N1CCOCC1 | -15% | . | -22%
O=C(NNC(=O)c1ccccn1)c1cccc([N+](=O)[O-])c1 | ? | 0% | 10µM*
CC(Oc1ccc(Cl)cc1Cl)C(=O)NNC(=O)C(=O)N1CCCC1 (stereo not given) | -1% | . | -24%
O=C(NCCc1cn2ccccc2n1)C1CCCCC1 | 22% | -4% | 2%
COc1ccc(C2=Nn3c(nnc3-c3ccc(OC)c(OC)c3)SC2)cc1OC | -8% | . | -27%
C=CCn1c(-c2ccc(C)cc2)nc2ccccc21 | -6% | 6% | ?
OC[C@H]1O[C@@H](n2cnc3c(Nc4ccccc4)ncnc32)[C@H](O)[C@H]1O | . | -2% | .
COc1cccc(CNC(=O)CCC2CCCN(c3cc(C)nc(N)n3)C2)c1 (stereo not given) | -1% | -2% | -14%

Source: PubChem BioAssay (National Center for Advancing Translational Sciences (NCATS))
